Screening data as filed in PubChem BioAssay.
Six1-Eya2 inh – qHTS Assay for Inhibitors of the Six1/Eya2 Interaction. actives 0.56% (n = 360,000). activity change, % (concentration not given with the values). AlphaScreen GST-Six1/His-Eya2 binding, biochemical; stronger effect = lower value
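Compounds are tested against tagged Six1 and Eya2 proteins bridged by glutathione donor and nickel acceptor beads; after a one-hour incubation at 37 °C without light, AlphaScreen emission is recorded.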
CtBP-E1A blk – qHTS Assay for Inhibitors of the CtBP/E1A Interaction | activity change, % (concentration not given with the values) | CtBP / adenovirus E1A interaction (AlphaScreen) | AID 651724, 2012 | AlphaScreen GST-E1A/His-CtBP binding, 1536-well; stronger effect = lower value | actives 0.49% (n = 340,000)
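Protein mix (5X: 125 nM each GST-E1A, His-CtBP) was incubated with pinned compound 2 h at 37 deg C in dark, in 50 mM Tris pH 8.0 buffer with 300 mM NaCl. Glutathione donor and nickel acceptor beads followed; AlphaScreen signal read after 1 h.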
GRP78 ERSR act – qHTS for Inducers of the Endoplasmic Reticulum Stress Response (ERSR) in Human Glioma: qHTS | U87-MG GRP78 promoter luciferase reporter, 16 h | Potency, µM, most hits filed as activators | actives 0.02% (n = 420,000) | AID 602332, 2012; active = well fitted curve in the direction sought with a large enough effect; inconclusive = small, poorly fitted or top-dose-only effect, or another doubt; inactive = no such curve, though single readings can be large; an effect the other way counts as inactive or inconclusive; note: series mostly up to about 76 µM; nearly all actives have a fitted effect of over 35% in size
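Stably transfected U87-MG glioma cells carrying a GRP78-based luciferase sensor; 16 h compound incubation. Luminescence end-point read 10 min after Bright-Glo addition at room temperature.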
pAkt inh – HTS Assay for Inhibitors of Akt Phophorylation: Primary Screen. Neuro2A IGF-stimulated pAkt S473 HTRF, 20 min; stronger effect = lower value. activity change, % for hits at 50 µM. actives 0.32% (n = 360,000). AID 651550, 2012; in the data active = activity change below about -80%; inconclusive = mostly about -51% to -80%
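Neuro2A cells in DMEM with 0.5% FBS, overnight at 37 deg C, given compound at single 50 µM final, then IGF (6 nM final) for 20 min at 37 deg C. Lysed; phospho-Akt Ser473 by HTRF after 24 h, 665/615 ratio.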
RGS4 inhibitor – Inhibitors of Regulator of G Protein Signaling (RGS) 4: qHTS; Regulator of G-protein signaling 4 (Homo sapiens), P49798; Transcreener GDP fluorescence polarization, RGS4-accelerated GTP hydrolysis; Potency, µM (titrated, usually from 114 µM), actives largely listed as inhibitors; actives 0.039% (n = 390,000); AID 504845, 2011; active = well fitted curve in the direction sought with a large enough effect; inconclusive = small, poorly fitted or top-dose-only effect, or another doubt; inactive = no such curve, though single readings can be large; an effect the other way counts as inactive or inconclusive; note: nearly all actives have a fitted effect of over 75% in size
Target sequence (P49798 whole entry, looked up): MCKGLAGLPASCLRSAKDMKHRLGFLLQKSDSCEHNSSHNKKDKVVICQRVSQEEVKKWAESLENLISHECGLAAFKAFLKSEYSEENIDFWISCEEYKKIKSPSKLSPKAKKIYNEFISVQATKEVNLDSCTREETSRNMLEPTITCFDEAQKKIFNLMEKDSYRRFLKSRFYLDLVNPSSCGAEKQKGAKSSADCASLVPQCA
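MLSMR compounds (23 nl, pin-transferred) preincubated 10 min at room temperature with a 500nM (2x) first reagent, then RGS4 at 900nM (2x) plus Transcreener GDP mix added; fluorescence polarization (620/688 nm) read before and after 90 min at 30 °C.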
A number is an active result; . = inactive; ? = inconclusive; / = no result shown; ! = not active in a repeat; [ ] = another dose, or the depositor's remark. Compounds with a hit are over-represented: about 0.88% of the library has one in this group of screens. Cut-off read from the data, not from the text of the source, unless noted: active = activity change below about -65%; inconclusive = mostly about -30% to -63%; inactive = weaker than that.

SMILES	Six1-Eya2 inh	CtBP-E1A blk	GRP78 ERSR act	pAkt inh	RGS4 inhibitor
O=C(N/N=C/c1cc2c(cc1Br)OCO2)c1cccnc1	.	.	.	.	.
O=C(N/N=C/c1ccc(-c2ccc(S(=O)(=O)Nc3ncccn3)cc2)o1)c1cc2ccccc2cc1O	-67	.	.	.	?
CCn1c(C)nc2cc(C(=O)N/N=C/c3ccccc3)ccc21	.	.	.	.	.
C=CCn1c(CNc2ccccc2)nnc1SCC(=O)N/N=C/c1ccc(O)cc1O	-87.8	-80.7	.	.	.[11.4 µM]
Cc1ccc(NC(=O)COc2ccc(/C=C3/SC(=Nc4ccccc4)N(Cc4cccnc4)C3=O)cc2)cc1	.	.	.	-106%	.
C=CCNc1nc2c(c(=O)[nH]c(=O)n2C)n1CCCCC	.	.	.	-114%	.
COC(=O)c1ccccc1-c1cc(C)cc2c1OC(CNC(=O)C1CCCO1)C2 (stereo not given)	/	/	.	/	/
Cc1n[nH]c(C)c1N1C(=O)c2cccc3cc(Br)cc(c23)C1=O	.	.	.	.	.
Cn1nccc1C(=O)NCC1CCC2(CCN(Cc3ccc(-c4ccc(Cl)cc4)o3)CC2)O1 (stereo not given)	/	/	.	/	/
NC(c1csc(Nc2cc(NCc3ccco3)ncn2)n1)c1ccccc1Cl (stereo not given)	?	-80	.	.	/
O=C(/C=C/c1ccc(F)cc1)NC(=S)N1CCN(c2ccccn2)CC1	.	-74	.	.	.
NC(Cc1ccc(F)cc1)c1csc(Nc2cc(NCc3ccco3)ncn2)n1 (stereo not given)	?	-76	.	/	/
NC(CO)C(=O)NNCc1ccc(O)c(O)c1O (stereo not given)	.	?	.	.	9.5µM
COc1ccccc1CNC(=O)C1CCN(S(=O)(=O)c2ccc3nc4c(c(C(=O)O)c3c2)CCCC4)CC1	?	?	.	.	.
Cc1cnc(-n2ncc(C(=O)NCc3ccncc3)c2C(C)C)nc1-c1ccc(F)cc1	/	/	.	/	/
COC(=O)CSc1nc2sc3c(c2c(=O)n1-c1ccc(OC)cc1)CCN(C)C3	.	.	.	.	.
CCOCCn1c(SCCc2ccccc2)nc2c1c(=O)[nH]c(=O)n2C	.	.	.	.	.
CCn1c(C)nc2cc(C(=O)NNC(=O)c3ccc(C)cc3)ccc21	.	.	.	.	.
O=C(Oc1ccccc1C(=O)Nc1ccccc1)c1ccc(Br)c([N+](=O)[O-])c1	.	.	32µM	.	.
COC(=O)C1=C(C)NC(=O)NC1c1ccccc1 (stereo not given)	.	.	.	.	.
Cc1cccc(NC(=O)c2ccc(-n3cccn3)c([N+](=O)[O-])c2)c1	.	.	.	-116.2%	.
Cc1ccccc1/C=N/N1C(=O)CSC1=S	.	/	.	.	.
CCN(CC)C(=S)SSC(=S)N(CC)CC	?	?	.	.	1.06µM!
Cc1cc(C(=O)Nc2nc(-c3ccccn3)cs2)ccc1[N+](=O)[O-]	-71.5	.	.	.	.
Cc1ccccc1OCc1nnc(SCC(=O)Nc2ccc3c(c2)oc2ccccc23)n1C	.	.	.	-99.7%	.
SMILES	Six1-Eya2 inh	CtBP-E1A blk	GRP78 ERSR act	pAkt inh	RGS4 inhibitor
O=C(CSc1n[nH]c(-c2ccccn2)n1)Nc1ccccc1F	-92	.	.	.	.
O=C(CN1C(=O)C2CCCCC2C1=O)Nc1nc(-c2ccccn2)cs1 (stereo not given)	-84.4	-84.4	.	.	.
Cc1nc(N)sc1-c1csc(Nc2cccc(O)c2)n1	-69.0	?	.	.	.
O=C(N/N=C/c1cc([N+](=O)[O-])ccc1O)c1cccc2cc[nH]c12	-70	-93	?	.	.
COc1cc(OC)cc(-c2nnc(SCC(=O)N3CCCc4ccccc43)o2)c1	.	.	.	-116%	.
O=c1oc(-c2ccc(C(F)(F)F)cc2)nn1Cc1cc(Cl)ccc1O	/	/	.	/	/
O=C(Oc1ccc2c(c1)OCC2=O)c1ccccc1	-71	.	.	.	.
Cc1ccnc(NC(c2ccccc2)c2ccc3cccnc3c2O)c1 (stereo not given)	-78	-88	.	.	.
Cc1n[nH]c(C)c1N1C(=O)c2cccc3c(Br)ccc(c23)C1=O	.	.	.	-113%	.
Nc1ccc2nc(-c3ccccc3)[nH]c2c1	.	.	.	.	.
c1ccc(-n2cnc3cc(NCc4ccncc4)ccc32)cc1	.	.	.	-103%	.
COc1ccccc1-c1ccc(C(=O)N(C)CC2COCCO2)c(N2CCN(c3ccccc3F)CC2)n1 (stereo not given)	/	/	.	/	/
Cc1[nH]c(-c2ccccn2)nc(=S)c1Cl	?	?	.	.	.
COc1ccc(-c2nc3ccc(C4=C(C)CC(=O)NN4)cc3[nH]2)cc1	/	/	.	/	/
CS(=O)(=O)c1ccc(Nc2nc(C(N)c3ccccc3Cl)cs2)cc1 (stereo not given)	.	.	.	.	/
CC(=O)N1N=C(c2ccccc2OC(=O)/C=C/c2ccccc2)CC1c1ccccc1 (stereo not given)	?	-79.9	.	.	.
COc1ccccc1/C=N/NC(=O)CSc1cc(C)nc2ccccc12	.	.	.	.	.
O=C(/C=C/c1ccccc1)Oc1cccc(C(=S)N2CCOCC2)c1	-69	.	.	.	.
OCC1OC(OC2C(CO)OC(OC3C(CO)OC(O)C(O)C3O)C(O)C2O)C(O)C(O)C1O (stereo not given)	/	/	.	/	/
CCCSc1nc(N)c(C#N)c(-c2ccc(C)cc2)c1C#N	.	.	.	-91%	.
O=S(=O)(Nc1ccc(N=Nc2ccc(O)c3ccccc23)cc1)c1ccccc1	?	?	.	.	.
Cc1nc(C)c(-c2csc(Nc3cccc(O)c3)n2)s1	.	.	.	.	.
COCc1cc(C)nc(OCC(=O)N/N=C/c2ccccc2O)c1C#N	-91	-84	.	.	.
C=CCn1c(SCC(=O)Nc2sccc2C(N)=O)nc2sc(CC)cc2c1=O	.	.	.	-111%	?
CCC(C)(C)n1nnnc1C(c1ccc(OC)c(OC)c1)N1CCN(c2ccccc2)CC1 (stereo not given)	.	.	.	-105%	.
SMILES	Six1-Eya2 inh	CtBP-E1A blk	GRP78 ERSR act	pAkt inh	RGS4 inhibitor
Oc1ccc(/C=N/n2c(-c3ccco3)csc2=Nc2cccnc2)c(O)c1	-92.5	-92.8	.	.	.
N#C/C(=C\c1ccc(O)c(O)c1)C(=O)NCCc1ccccc1	.	.	?	.	18.9µM!
O=C(O)C1CSC2(c3ccc4c(c3)OCCO4)CCC(=O)N12 (stereo not given)	.	.	.	-115%	.[11.4 µM]
COc1cc(/C=N/N2C(=O)CSC2=S)ccc1O	.	?	.	.	.
CCC1CN(CCNC(=O)c2scc3c2OCCO3)Cc2cc(OC)ccc2O1 (stereo not given)	/	/	.	/	/
Cc1ccc(CN2CCOc3ccc(C(C)(O)COc4ccccc4)cc3C2)o1 (stereo not given)	/	/	.	/	/
O=C(Cc1ccccc1)N/N=C/c1ccc(OC(=O)/C=C\c2ccco2)cc1	?	-65	.	.	.
Cc1cc(NC(=O)c2cc(Cl)ccc2Cl)no1	.	.	.	.	.
